According to PubChem BioAssay AID1347074 (Center for Chemical Genomics, University of Michigan, 2019):
Hit rate of the full screen: of about 47,000 compounds, about 2,800 (6%) were called active. The full list was thinned out, with actives kept by preference. Values without a mark were called inactive. Cut-off read from the data, not from the text of the source: active = z-score above about 3 (passing the limit was not always enough); inactive = the rest.

What follows are compounds tested against Endoribonuclease Dicer (Homo sapiens) (UniProt Q9UPY3) (assay: Dicer cleavage of pre-miR-21 blockers – biochemical, cat-ELCCA, chemiluminescence, primary screen (AID 1347074;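 note: plate controls were vehicle for no effect and no enzyme for full effect; higher signal means more uncleaved substrate so more Dicer inhibition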)). Details: cat-ELCCA pre-miR-21 Dicer processing, at 25 µM, active compounds read high.
Sequence of Endoribonuclease Dicer (Homo sapiens) (Q9UPY3 whole entry, looked up): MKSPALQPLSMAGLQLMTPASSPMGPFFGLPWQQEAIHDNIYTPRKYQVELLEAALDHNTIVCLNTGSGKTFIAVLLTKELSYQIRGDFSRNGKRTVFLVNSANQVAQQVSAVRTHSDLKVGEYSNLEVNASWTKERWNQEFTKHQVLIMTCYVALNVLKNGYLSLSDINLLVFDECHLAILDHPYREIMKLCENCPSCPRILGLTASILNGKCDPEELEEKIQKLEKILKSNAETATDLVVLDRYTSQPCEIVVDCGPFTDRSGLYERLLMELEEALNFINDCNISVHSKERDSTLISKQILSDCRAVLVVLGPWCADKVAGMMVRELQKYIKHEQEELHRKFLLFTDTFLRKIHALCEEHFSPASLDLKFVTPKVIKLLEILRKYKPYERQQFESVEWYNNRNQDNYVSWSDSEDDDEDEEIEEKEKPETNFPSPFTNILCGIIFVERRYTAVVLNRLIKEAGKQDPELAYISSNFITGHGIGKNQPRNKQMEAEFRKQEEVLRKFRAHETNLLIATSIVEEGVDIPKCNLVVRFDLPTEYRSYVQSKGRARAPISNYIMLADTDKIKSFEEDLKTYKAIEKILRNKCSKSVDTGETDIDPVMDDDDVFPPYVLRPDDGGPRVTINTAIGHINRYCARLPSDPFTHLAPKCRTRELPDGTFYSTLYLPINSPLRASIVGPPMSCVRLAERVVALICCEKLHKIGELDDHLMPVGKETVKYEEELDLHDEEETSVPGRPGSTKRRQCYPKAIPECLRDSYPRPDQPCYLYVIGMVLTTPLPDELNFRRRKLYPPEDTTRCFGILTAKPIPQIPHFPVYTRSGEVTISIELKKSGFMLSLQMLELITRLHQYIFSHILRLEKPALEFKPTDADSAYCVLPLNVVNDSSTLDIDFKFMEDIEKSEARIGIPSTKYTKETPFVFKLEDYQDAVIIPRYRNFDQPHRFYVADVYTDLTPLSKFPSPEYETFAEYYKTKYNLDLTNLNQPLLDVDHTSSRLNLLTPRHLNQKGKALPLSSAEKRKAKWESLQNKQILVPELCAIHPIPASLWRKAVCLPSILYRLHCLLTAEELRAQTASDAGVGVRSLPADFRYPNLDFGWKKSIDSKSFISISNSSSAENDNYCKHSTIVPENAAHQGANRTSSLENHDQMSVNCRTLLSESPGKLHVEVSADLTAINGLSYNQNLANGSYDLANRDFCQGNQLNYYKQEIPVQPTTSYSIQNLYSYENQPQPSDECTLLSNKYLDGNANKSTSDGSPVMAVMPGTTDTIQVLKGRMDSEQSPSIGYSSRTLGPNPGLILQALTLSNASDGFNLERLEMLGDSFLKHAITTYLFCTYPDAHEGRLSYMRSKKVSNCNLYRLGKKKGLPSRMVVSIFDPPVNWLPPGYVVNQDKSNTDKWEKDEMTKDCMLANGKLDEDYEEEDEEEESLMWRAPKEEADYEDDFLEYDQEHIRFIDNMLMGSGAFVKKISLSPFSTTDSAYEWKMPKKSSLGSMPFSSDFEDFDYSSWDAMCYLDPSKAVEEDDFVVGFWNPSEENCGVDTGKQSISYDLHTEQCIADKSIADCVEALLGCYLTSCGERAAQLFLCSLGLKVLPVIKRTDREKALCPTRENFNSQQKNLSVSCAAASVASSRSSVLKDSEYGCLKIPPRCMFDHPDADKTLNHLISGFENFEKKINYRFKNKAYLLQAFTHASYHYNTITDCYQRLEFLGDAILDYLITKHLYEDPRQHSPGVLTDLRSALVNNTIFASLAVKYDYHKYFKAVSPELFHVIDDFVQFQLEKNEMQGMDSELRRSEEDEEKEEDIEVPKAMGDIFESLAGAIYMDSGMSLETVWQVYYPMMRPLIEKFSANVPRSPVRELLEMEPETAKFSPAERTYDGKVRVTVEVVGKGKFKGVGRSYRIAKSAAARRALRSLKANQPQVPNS

| SMILES | z-score |
| --- | --- |
| Cc1nn(Cc2ccc(C(=O)NCc3ccccn3)o2)c(C)c1[N+](=O)[O-] | 1.35 |
| CC(C)OC(=O)C1C(=O)CC(C)(O)C(C(=O)OC(C)C)C1c1ccc(Br)cc1 (configuration not stated) | -1.31 |
| O=C1Nc2ccc(Br)cc2C1O (configuration not stated) | -6.13 |
| CCOC(=O)C1=C(C)NC2=C(C(=O)c3ccccc32)C1c1cccc(F)c1 (configuration not stated) | -1.25 |
| Cc1ccc(/C(O)=C2\C(=O)C(=O)N(CCCN3CCOCC3)C2c2ccc(C)cc2)cc1 (configuration not stated) | 0.47 |
| Nc1n[nH]c2c1CSc1ccc(Cl)cc1-2 | -4.16 |
| S=C(N/N=C/c1ccc(Cl)cc1)Nc1cc(Cl)ccc1Cl | -0.45 |
| Cc1oc2cc(Br)c(O)cc2c1C(=O)OC(C)C | 3.81 (active) |
| CN(C)C(=O)Nc1ccc(C(C)(C)C)cc1 | 0.46 |
| Cc1cc(NC(=O)CC(CC(=O)O)c2ccccc2)n(C)n1 (configuration not stated) | -1.02 |
| NC(=O)c1c(NC(=O)CSc2nc3ccccc3o2)sc2c1CCC2 | 0.14 |
| COc1cccc(C2Nc3cccc4cccc(c34)N2)c1 | 3.24 (active) |
| Cc1ccc(-c2nnc(N3CCOCC3)c3ccccc23)cc1S(=O)(=O)N1CCCCC1 | -4.68 |
| Cc1cc(C)c2c(n1)sc1c(=O)n(/N=C/c3ccc4c(c3)OCO4)c(C)nc12 | -0.06 |
| COc1ccccc1C1=Nc2cccc3cccc(c23)N1 | -0.3 |
| Clc1ccc(-c2nn3c(-c4ccc(Cl)cc4)nnc3s2)cc1 | 0.14 |
| CCC(C)c1ccccc1OCC(O)CN1C(=O)NC(C)(C)C1=O (configuration not stated) | 0.96 |
| CN(C)S(=O)(=O)N(CC(=O)NC1CC2CCC1C2)c1ccccc1 (configuration not stated) | -1.13 |
| CC(C)(C)C(=O)Nc1ccncc1C(=O)O | -4.04 |
| CCCCOC(C)n1cc(Br)c(=O)[nH]c1=O (configuration not stated) | 0.67 |
| O=C1c2ccccc2C(=O)C1c1ccccc1 | 0.31 |
| Fc1ccc2onc(-c3cnn(-c4ccccc4)c3)c2c1 | 3.3 (active) |
| CC(C)(C)c1ccc(-c2cc(NC(=O)c3ccc(Cl)cc3)n[nH]2)cc1 | 1.49 |
| Cc1cc(=O)[nH]c(SCc2cn3cccnc3n2)n1 | 3.69 (active) |
| CCCc1n(CC(O)COc2ccc(C)cc2)c2ccccc2[n+]1C (configuration not stated) | -0.91 |

| SMILES | z-score |
| --- | --- |
| Cn1c2c(c(=O)n(C)c1=O)C(C(=O)Nc1ccc(Cl)cc1)CC(=O)N2 (configuration not stated) | 1.36 |
| O=C(CSCc1c(F)cccc1Cl)NCc1ccc2c(c1)OCO2 | 1.3 |
| CC(C)N1CCC(=O)N(c2ccccc2Cl)C1=O | 5.02 (active) |
| CCN1C(=O)C2(/C(=C(/O)c3ccc(C)c(F)c3)C(=O)C(=O)N2CCCOC)c2ccccc21 (configuration not stated) | -0.56 |
| CCOCCOC(=O)C1=C(C)NC2=C(C(=O)CC(c3cccs3)C2)C1c1ccc(OC(C)=O)cc1 (configuration not stated) | 0.06 |
| CNC(=O)NC(=O)CSc1ncnc2sc(-c3ccccc3)cc12 | -1.14 |
| CCCc1ccc(C(=O)NNc2ccc(C)cc2C)cc1 | 4.39 (active) |
| CCN(CC)C(=O)c1c(NC(=O)c2cccs2)sc2c1CCCCC2 | -1.54 |
| Fc1ccc(-n2nnnc2-c2cnc3ccc(Cl)cc3c2-c2ccccc2)cc1 | 0.2 |
| CS(=O)(=O)N(CC(=O)O)c1cccc2ccccc12 | -1.7 |
| CCSCCOC(=O)C1=C(C)NC2=C(C(=O)CC(c3cccs3)C2)C1c1ccsc1 (configuration not stated) | 1.85 |
| Cc1cc(C)c(C#N)c(Nc2cccc(Br)c2)n1 | 0.66 |
| Cc1[nH]nc2oc(=O)c([N+](=O)[O-])c(C)c12 | -1.74 |
| CC(C)=NNS(=O)(=O)c1ccc(C)cc1 | -6.01 |
| OC(CN1CCN(C(c2ccccc2)c2ccccc2)CC1)Oc1cccc(C(F)(F)F)c1 (configuration not stated) | 2.86 |
| Cc1ccc(C2CC(C(F)(F)F)n3ncc(C(=O)N(C)Cc4cn(C)nc4C)c3N2)cc1 (configuration not stated) | -1.27 |
| O=C(OCCN1CCOCC1)C1(c2ccccc2)CCCCC1 | -0.8 |
| CCCCCc1c(C)nc(N2CCN(Cc3ccc4c(c3)OCO4)CC2)[nH]c1=O | 3.11 (active) |
| CN(C)CCN1C(=O)C(=O)/C(=C(/O)c2ccc(F)cc2)C1c1cccs1 (configuration not stated) | 1.06 |
| COc1ccc(Cc2nc(-c3ccc(OC)cc3)no2)cc1 | 0.51 |
| C=CCOc1ccc2c(=O)c(Oc3cc(C)ccc3C)coc2c1 | 1.12 |
| Cc1cc(NC(=O)CCC2COc3ccccc3O2)no1 (configuration not stated) | 0.67 |
| Cc1ccccc1CN1C=C(C(N)=O)C(C(F)(F)F)CC1 (configuration not stated) | -0.6 |
| CCc1ccc(C(=O)/C=C/Sc2nc3ccccc3o2)cc1 | 1.33 |
| CC1=C(C(=O)OCC2CCCO2)C(c2cccs2)C2=C(CC(c3cccs3)CC2=O)N1 (configuration not stated) | 1.27 |

| SMILES | z-score |
| --- | --- |
| CCOc1ccc(/C(O)=C2\C(=O)C(=O)N(c3nccs3)C2c2ccc(F)cc2)cc1 (configuration not stated) | 0.2 |
| C=CCOc1ccc2c(=O)cc(C(=O)OCC)oc2c1 | -0.35 |
| Cc1[nH]nc2c1C(c1ccccc1Cl)C(C#N)=C(N)O2 (configuration not stated) | -1.03 |
| c1cc(CNCc2ccc3c(c2)OCO3)ccn1 | 3.21 (active) |
| O=C1CC(c2ccccc2)Cc2nc(N3CCN(Cc4ccc5c(c4)OCO5)CC3)ncc21 (configuration not stated) | -1.59 |
| Brc1cccc(CN2CCN(Cc3cccnc3)CC2)c1 | 1.06 |
| CN(C(=O)CSc1nc(C2CCCCC2)c(C#N)c(=O)[nH]1)c1ccccc1 | -0.59 |
| c1ccc2[nH]c(NCCN3CCOCC3)nc2c1 | -0.76 |
| Cc1cc(=O)[nH]c(SCc2cn3c(C)cc(C)nc3n2)n1 | 2.76 |
| Cc1ccc(N2CC(=O)N(/N=C/c3ccc4c(c3)OCO4)CC2=O)cc1 | 3.3 (active) |
| Cc1ccc2nc(-c3ccc(NS(=O)(=O)c4ccc(Cl)s4)cc3)sc2c1 | 4.31 (active) |
| C/C(=N\NS(=O)(=O)c1ccc(Cl)cc1)c1cc(-c2ccccc2)no1 | -0.51 |
| O=C(O)CSCC(=O)Nc1ccccc1Sc1ncnc2cc(-c3ccccc3)sc12 | -0.26 |
| Cc1ccc(-n2nnnc2-c2ccc(Cl)c(Cl)c2)c(C)c1 | -1.31 |
| Cc1ccc(C(=O)CSc2nnc(-c3ccccc3)n2C)cc1 | 8.7 |
| O=C1N(c2ccccc2)C(=Nc2ccccc2)SC12CC2 | 4.33 (active) |
| c1ccc2c(-c3csc(-c4ccc5c(c4)OCCO5)n3)csc2c1 | -0.77 |
| Cc1cc2c(cc1C)CSC(C)(c1cccc([N+](=O)[O-])c1)SC2 | -1.77 |
| CCc1c(C)nc2cc(-c3ccc(Br)cc3)[nH]n2c1=O | 1.4 |
| COc1ccc(-c2c(C)nn3c2N=C(c2ccccc2)CC3c2ccco2)cc1 (configuration not stated) | -0.12 |
| O=C1CC(c2nc3ccccc3n2Cc2ccc(F)cc2)CN1c1ccccc1 (configuration not stated) | 5.55 (active) |
| Cc1ccc(O)c(C2=NN3C(C2)c2cc(Cl)ccc2OC3c2ccncc2)c1 (configuration not stated) | -0.01 |
| Cc1ccc(C2CC(c3cccc(C)c3)n3nc(N)nc3N2)cc1 (configuration not stated) | 0.14 |
| CCn1c(CSc2nc(-c3ccc(Cl)cc3)cn2-c2ccc(C)cc2)n[nH]c1=S | 5.38 (active) |
| Cc1ccc(-c2nc3ccccc3[nH]2)cc1N | 0.04 |

| SMILES | z-score |
| --- | --- |
| CC(=Nc1ccccc1)c1nc(-c2ccccc2)oc1O | 1.37 |
| COc1ccc(C2=Nc3ccccc3SC(c3ccc(OC)c(O)c3)C2)c(O)c1 (configuration not stated) | -0.56 |
| CN(C)c1ccc(C(=S)c2ccc(N(C)C)cc2)cc1 | 0.42 |
| COC(=O)c1ccc(/C=C/c2nc3cc(C)c(C)cc3o2)cc1 | -0.26 |
| Fc1ccc(NC2=NCCN=C(Nc3ccc(F)cc3F)SS2)c(F)c1 | -0.47 |
| Fc1ccc(-c2cc3ncc4c(n3n2)-c2cc(F)ccc2OC4)cc1 | -1.86 |
| O=S(=O)(c1cccc(-c2cn3cccnc3n2)c1)N1CCCC1 | 0.36 |
| Cc1ccc2nc(Nc3ncc4c(n3)CC(C)(C)CC4=O)nc(C)c2c1 | 1.2 |
| Cn1c(CSc2cccs2)nnc1SCc1c(Cl)cccc1Cl | 0.02 |
| CCOC(=O)c1ccc(NCN2C(=O)c3ccccc3C2=O)cc1 | 0.49 |
| CC1CC(=O)Nc2ccccc2N1C(=O)Nc1cccc(Cl)c1Cl (configuration not stated) | -0.93 |
| CCc1ccnc(NS(=O)(=O)c2ccc3c(c2)OCCO3)c1 | 0.59 |
| Nc1cccc2c(S(=O)(=O)N3CCCCC3)cccc12 | -1.6 |
| O=C(NNc1nc(-c2ccc(F)cc2)cs1)c1ccc(Cl)cc1 | 5.33 (active) |
| N#CC1=C(N)Oc2cc(O)ccc2C1c1cccc(Br)c1 (configuration not stated) | -2.59 |
| C1=C(c2cccs2)CC(c2cccs2)=NN=C1c1cccs1 | 3.06 (active) |
| O=C(O)/C=C/C(=O)Nc1cccc([N+](=O)[O-])c1 | 1.26 |
| O=C(O)c1ccccc1/C=N/Nc1cc(Cl)ccc1Cl | 5.07 (active) |
| Cc1[nH]cc(Br)c(=O)c1OCC(=O)O | 4.04 (active) |
| O=S(=O)(c1ccc(Cl)cc1)N1CCN(c2cc(C(F)(F)F)nc3ccccc23)CC1 | -1.11 |
| O=S(=O)(c1cc(Cl)c(Cl)cc1Cl)N1CCc2[nH]c3ccc(F)cc3c2C1 | -0.85 |
| O=C(CSc1ncnc2c1sc1nc(N3CCOCC3)c3c(c12)CCCC3)N1CCCCC1 | -0.18 |
